Autofluor counter: counter-screen for toxin protease inhibitors: compound fluorescence; AID 624483; 3.1% of 360,000 active; fluorescence intensity (no concentration beside the values); compound autofluorescence counterscreen, microsphere flow cytometry; hits give high values; in the data active = fluorescence intensity above about 16000; inconclusive = no clear call, values can overlap the other calls
Anthrax LF prot: Bacillus anthracis LF protease inhibitors, primary screen, biochemical, multiplex microsphere, MLPCN library. AID 588501, 2011. inhibition, % at 10 µM. multiplex microsphere protease cleavage assay. 0.12% of 360,000 active; note: plate controls were buffer without enzyme for full effect and enzyme alone for no effect
Target sequence (P15917 whole entry, looked up): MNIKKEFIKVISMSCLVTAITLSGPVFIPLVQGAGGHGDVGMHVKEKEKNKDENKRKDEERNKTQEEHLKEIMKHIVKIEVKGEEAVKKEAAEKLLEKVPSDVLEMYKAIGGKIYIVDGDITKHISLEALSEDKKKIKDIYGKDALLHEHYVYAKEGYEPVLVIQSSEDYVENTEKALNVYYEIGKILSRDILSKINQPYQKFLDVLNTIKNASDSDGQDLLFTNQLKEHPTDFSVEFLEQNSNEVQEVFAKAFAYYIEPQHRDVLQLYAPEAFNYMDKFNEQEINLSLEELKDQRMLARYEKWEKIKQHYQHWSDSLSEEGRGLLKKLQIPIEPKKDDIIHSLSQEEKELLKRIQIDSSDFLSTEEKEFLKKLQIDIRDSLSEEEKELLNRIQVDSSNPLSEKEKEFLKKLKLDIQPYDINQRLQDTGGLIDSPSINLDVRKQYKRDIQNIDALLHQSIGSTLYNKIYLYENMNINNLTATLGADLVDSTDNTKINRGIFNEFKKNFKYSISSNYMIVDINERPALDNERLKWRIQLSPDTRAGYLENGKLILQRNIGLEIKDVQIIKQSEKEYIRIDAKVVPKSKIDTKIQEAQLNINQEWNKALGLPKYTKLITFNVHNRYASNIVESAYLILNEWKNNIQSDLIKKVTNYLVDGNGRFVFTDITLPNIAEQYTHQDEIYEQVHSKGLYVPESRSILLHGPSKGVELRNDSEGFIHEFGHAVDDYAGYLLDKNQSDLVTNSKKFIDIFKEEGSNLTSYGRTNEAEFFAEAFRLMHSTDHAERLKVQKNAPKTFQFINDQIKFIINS
GDH-TPI counter: GDH-TPI coupling enzyme inhibitors, primary screen, artefact control for M. tuberculosis FBA inhibitor project, biochemical, absorbance, full deck | GDH-TPI coupled enzyme counterscreen, NADH absorbance | inhibition, % at 4.8 µM | 1.2% of 360,000 active; in the data active = inhibition above about 30%;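 note: 0% = DMSO wells and 100% = wells lacking the enzyme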
Mtb FBA inh: Mtb FBA enzyme inhibitors, primary screen, biochemical, fluorescence, strain H37Rv; purified M. tuberculosis FBA, fluorescence read-out; inhibition, % at 1 µM; 2.3% of 360,000 active; AID 588726, 2011; in the data active = inhibition above about 27%;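 note: 0% = vehicle and 100% = reference inhibitor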
BoNT F protease: BoNT/F light chain protease inhibitors, primary screen, biochemical, flow cytometry, MLPCN library; Botulinum neurotoxin type F light chain protease (Clostridium botulinum); Multiplex microsphere protease cleavage assay; inhibition, % at 10 µM; 0.22% of 360,000 active; in the data active = inhibition above about 35%, passing the limit was not always enough; inconclusive = no clear call, values can overlap the other calls; note: plate controls were buffer without enzyme for full effect and enzyme alone for no effect
BoNT A protease: BoNT/A light chain protease inhibitors, primary screen, biochemical, flow cytometry, MLPCN library; multiplex microsphere protease substrate cleavage; AID 588499, 2011; inhibition, % at 10 µM; 0.17% of 360,000 active; note: plate controls were buffer without enzyme for full effect and enzyme alone for no effect
* marks the source's active call; other numbers are inactive results; ? = inconclusive; · = no result shown; + = active, no number. Compounds with a hit are over-represented: about 6.7% of the library has one in this group of screens. Cut-off read from the data, not from the text of the source, unless noted: active = inhibition above about 30%; inconclusive = no clear call, values can overlap the other calls; inactive = below that.

SMILES	Autofluor counter	Anthrax LF prot	GDH-TPI counter	Mtb FBA inh	BoNT F protease	BoNT A protease
CN(C)CCCN1C(=O)C(=O)/C(=C(/O)c2ccncc2)C1c1cccc(Br)c1 (stereo not drawn)	2438	-8	31*	-1	-4	0
CCCc1cc(C(=O)OC)c(NC(=O)OCC)s1	18061*	-12	3	0	11	?
Cc1ccc2cc3cc(C(=O)NCCCN4CCCC4)oc3nc2c1	5325	0	38*	127*	-4	-3
CCCc1cc(=O)oc2c3c(cc(OCC(=O)NCc4ccccn4)c12)OC(C)(C)CC3	5061	-4	18	192*	-6	0
COc1cccc(CC(=O)NCCCSc2ccccc2)c1	5648	-1	-2	1	0	-1
COCCn1c(C)cc2c(c1=O)C(c1ccco1)C(C#N)=C(N)O2 (stereo not drawn)	21595*	-7	6	49*	2	2
Nc1nonc1-n1nnc(C(=O)N/N=C/c2ccccc2Cl)c1-c1ccc2c(c1)OCO2	5251	-3	6	1	-13	-3
Cc1csc(SCC(=O)Nc2c(C)n(C)n(-c3ccccc3)c2=O)n1	2782	-2	6	1	-6	-1
COc1ccc(OC)c(N=CC2=C(O)CC(C)(C)CC2=O)c1	7354	-7	39*	3	-13	0
COc1cc(OC)cc(C(=O)Nn2c(C)nc3ccccc3c2=O)c1	4406	-2	-8	1	-2	1
O=C(CSc1nccn1Cc1ccco1)Nc1ccc(F)cc1	5990	0	-7	-3	1	1
Cc1cc(C)c(NC(=O)CSc2nc(=O)n(CCN3CCOCC3)c3c2CCC3)c(C)c1	?	-3	-1	0	1	-3
O=C(CCCC(=O)OCC(=O)c1ccc(Cl)cc1Cl)Nc1cc(C(F)(F)F)ccc1Cl	2656	-1	-5	1	4	1
COC(=O)c1ccc(OCC(=O)c2ccccc2OC)cc1	20757*	-7	5	0	5	?
Cc1ccc(NC(=O)CSc2nnc(-c3cnccn3)n2-c2ccccc2)cc1	16733*	1	11	3	-6	?
Cc1cc(C(=O)N/N=C/C=C/c2ccc([N+](=O)[O-])cc2)n[nH]1	2125	-1	41*	1	-3	1
Cn1c(C(=O)NCC2CCCO2)cc2c(=O)n3ccccc3nc21 (stereo not drawn)	4296	1	14	+	-1	1
CCC(C)[C@H](NC(=O)C1CC(=O)N(c2ccc3c(c2)OCCO3)C1)C(=O)NC1CCCC1 (stereo partly drawn)	5176	0	-11	2	3	0
COc1ccc(NC(=S)NNc2ccc(S(=O)(=O)Nc3ccccc3C(=O)O)cc2[N+](=O)[O-])cc1	3819	-14	41*	-4	-10	-4
CCOc1ccc(/C=C/C(=O)N(CC)CC(=O)Nc2c(F)cccc2F)cc1OC	3933	2	32*	10	-7	0
CC(C)c1nc(NCCO)c(C#N)c2c1CCCC2	3151	9	39*	16	?	-1
Cc1ccc(C)c(S(=O)(=O)Nc2cc3c4c(c2)CCN4C(=O)CC3)c1	·	·	10	8	·	·
COC(=O)Cc1ccc2oc(-c3cccnc3)nc2c1	4324	-3	-2	20	-2	0
CC(=O)Nc1ccc(S(=O)(=O)N2CCN(C)CC2)cc1	23174*	0	-4	1	-4	-2
COC(=O)c1c(C(=O)NCc2ccccc2)ncn1CC(O)COc1ccccc1 (stereo not drawn)	5457	4	12	2	-22	-2
N#CC1=C(N)C(C#N)(C#N)[C@H](c2ccoc2)[C@H]2CN(Cc3ccccc3)CC=C12	2632	-1	8	12	-24	4
CC(C)(C)C1CCC(C(=O)OCC(=O)Nc2ccc3[nH]c(=O)[nH]c3c2)CC1 (stereo not drawn)	2068	-2	12	1	-6	0
CSc1ccccc1C(=O)NC1CC2CCC1C2 (stereo not drawn)	4905	-1	-6	-2	-10	0
FC(F)(F)c1cc(-c2ccco2)nc(N2CCN(c3ccccc3)CC2)n1	25233*	-4	6	-1	-7	-6
COCCNC(=O)c1cc2cc3ccc(OC)cc3nc2o1	3842	-2	22	+	12	0

High-throughput results as filed in PubChem.
